Source: the supplement of paper PMC7156485
± gives the standard deviation of the averaged measurements.

Assays:
Details in all cases: concentration: 10 µM; 24 h
HCC1569 [1] = experiment: cell number relative to DMSO (% of DMSO); higher = more cells (less growth inhibition / toxicity)
Summary of the method: (§1)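 Compounds were applied at 10 µM for 24 h at 37 °C, in triplicate, to HCC1569 and TDF cells. The cells were then fixed and stained for H1.0, and nuclei were counterstained with DAPI. Nuclear H1.0 intensity or cell number is reported relative to the plate control as a percent, taking the median of replicates. Smoothing for positional effects was applied to HCC1569 values only.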

TDF [2] = experiment: as above
Summary of the method: as §1

TDF [3] = experiment: H1.0 immunofluorescence intensity relative to DMSO (% of DMSO); higher = stronger H1.0 induction, active = 120 or more
Summary of the method: as §1

HCC1569 [4] = experiment: H1.0 immunofluorescence intensity relative to DMSO (% of DMSO); higher = stronger H1.0 induction, active = 140 or more
Summary of the method: as §1
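Wherever H1.0 immunofluorescence intensity relative to DMSO is given: TDF is a line of transformed human dermal fibroblasts of mesenchymal origin.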
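Wherever cell number relative to DMSO is given: TDF denotes transformed human dermal fibroblasts of mesenchymal origin.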

Compound	cell number (HCC1569 [1])	cell number (TDF [2])	H1.0 immunofluorescence intensity (TDF [3])	H1.0 immunofluorescence intensity (HCC1569 [4])
CC(=O)NBr [N-Bromoacetamide]	105	101	96.8 (inactive)	90.3 (inactive)
COc1cccc2c1cc([N+](=O)[O-])c1c(C(=O)O)cc3c(c12)OCO3 [Aristolochic acid A]	102	110	98.4 (inactive)	91.2 (inactive)
C#CC1(O)CCC2C3CCC4=CC(=O)CCC4=C3C=CC21CC (stereo unspecified) [Gestrinone]	99.4	100	91.2 (inactive)	112 (inactive)
CC1CCC2C(C)C3C(CC4C5CCC6CC(O)CCC6(C)C5CCC43C)N2C1 (stereo unspecified) [Demissidine]	97.9	92.2	102 (inactive)	92.6 (inactive)
C[N+]1(C)CCN(c2ccccc2)CC1.[I-] [1,1-Dimethyl-4-phenyl-piperazinium iodide]	99	93	95.8 (inactive)	109 (inactive)
COc1ccc(C(=O)N2CCCC2=O)cc1 [Aniracetam]	100.1 ± 0.23	97.8 ± 14	92.7 (inactive)	95 (inactive)
COc1ccc(C(CN(C)C)C2(O)CCCCC2)cc1 (stereo unspecified) [Venlafaxine]	102	107	106 (inactive)	110 (inactive)
CC(N)C(=O)OC(C)(C)Cc1ccc(Cl)cc1.Cl (stereo unspecified) [Alaproclate hydrochloride]	102	111	88.2 (inactive)	88.6 (inactive)
CCCCCCC1C(=O)OC(C)C(NC(=O)c2cccc(NC=O)c2O)C(=O)OC(C)C1OC(=O)CC(C)C (stereo unspecified) [Antimycin A1]	73.6	66.5	113 (inactive)	136 (inactive)
CCC(CO)NC(=O)C1C=C2c3cccc4c3c(cn4C)CC2N(C)C1.O=C(O)C=CC(=O)O (stereo unspecified) [Methysergide maleate]	101 ± 2.7	97.1 ± 7	100 (inactive)	97 (inactive)
CN(C)C(=O)Oc1cc(OC(=O)N(C)C)cc(C(O)CNC(C)(C)C)c1 (stereo unspecified) [Bambuterol]	101	112	93.5 (inactive)	106 (inactive)
CC(C)(OO)c1ccccc1 [Cumene hydroperoxide]	101	113	105 (inactive)	99.6 (inactive)
O=C([O-])Cc1ccccc1.[Na+] [Sodium Phenylacetate]	96.8	103	96.8 (inactive)	100 (inactive)
CCCCCC=CCC=CCC=CCC=CCCCC(=O)NCC(=O)O [N-Arachidonylglycine]	108	98.1	95.7 (inactive)	95.8 (inactive)
C=C(C)C1CNC(C(=O)O)C1CC(=O)O (stereo unspecified) [Kainic acid]	103 ± 3.2	108 ± 3	92.5 (inactive)	88.9 (inactive)
Cc1c(N)nc(C(CC(N)=O)NCC(N)C(N)=O)nc1C(=O)NC(C(=O)NC(C)C(O)C(C)C(=O)NC(C(=O)NCCc1nc(-c2nc(C(=O)NCCC[S+](C)C)cs2)cs1)C(C)O)C(OC1OC(CO)C(O)C(O)C1OC1OC(CO)C(O)C(OC(N)=O)C1O)c1cnc[nH]1.O=S(=O)([O-])O (stereo unspecified) [Bleomycin sulfate]	93.1	99.4	88.5 (inactive)	99.1 (inactive)
CC1C2Cc3ccc(O)cc3C1(C)CCN2CC1CC1 (single isomer, unassigned; (+)) [(+)-Cyclazocine]	102	92.2	96.9 (inactive)	86.8 (inactive)
Cl.Cl.Fc1ccc(C(OCCN2CCN(CCCc3ccccc3)CC2)c2ccc(F)cc2)cc1	81	69.8	96.7 (inactive)	124 (inactive)
COc1cc2c(c3oc4cccc(O)c4c(=O)c13)C1C=COC1O2 (stereo unspecified) [Sterigmatocystin]	80.2	75.6	96.5 (inactive)	92.2 (inactive)
CC(=O)N1N=C(c2ccc(N)cc2)c2cc3c(cc2C[C@H]1C)OCO3	95.4	103	106 (inactive)	95.8 (inactive)
NNC(=O)c1ccc(O)cc1 [4-Hydroxybenzhydrazide]	97.7	100	97.5 (inactive)	95.1 (inactive)
COC(=O)CC(O)(CCC(C)(C)O)C(=O)OC1C(OC)=CC23CCCN2CCc2cc4c(cc2C13)OCO4 (stereo unspecified) [Harringtonine]	56.5	29.9	107 (inactive)	90 (inactive)
COC1=C(OC)C(=O)C(=C2C(C)=C(C(=O)O)NC(c3ccc4c(n3)C(=O)C(N)=C(OC)C4=O)=C2N)C=C1 [Streptonigrin]	41.2	5.53	171 (active)	128 (inactive)
CC(Cc1ccc(OCC(=O)[O-])cc1)NCC(O)c1cccc(Cl)c1.[Na+] (stereo unspecified)	104	110	89.5 (inactive)	88.6 (inactive)
CC1Cc2cc3c(cc2C(c2ccc(N)cc2)=NN1)OCO3 (stereo unspecified)	98.9	112	103 (inactive)	98.2 (inactive)

Compound	cell number (HCC1569 [1])	cell number (TDF [2])	H1.0 immunofluorescence intensity (TDF [3])	H1.0 immunofluorescence intensity (HCC1569 [4])
COc1ccc2c(c1)[nH]c1c(C)nccc12 [Harmine]	87.2 ± 2.5	94.9 ± 3.2	99.7 (inactive)	106 (inactive)
CCCN(CCC)C(=O)Cc1c(-c2ccc(Cl)cc2)nc2c(Cl)cc(Cl)cn12	103	105	102 (inactive)	100 (inactive)
Cc1cccc(C)c1NC1=NCCCS1.Cl [Xylazine hydrochloride]	100	118	99.9 (inactive)	111 (inactive)
O=C1CCCC2C3CCCN4CCCC(CN12)C34 (stereo unspecified) [Matrine]	100	94.7	99.3 (inactive)	94.6 (inactive)
CCn1cc(C(=O)[O-])c(=O)c2ccc(C)nc21.[Na+] [Nalidixic acid sodium]	107	107	86 (inactive)	92.4 (inactive)
NC(Cn1cc(I)c(=O)[nH]c1=O)C(=O)O (stereo unspecified) [S-5-Iodowillardiine]	107	107	91.2 (inactive)	111 (inactive)
CC12CCC(O)CC1CCC1C2CCC2(C)C(C(=O)CO)CCC12 (stereo not drawn) [3-alpha,21-Dihydroxy-5-alpha-pregnan-20-one]	102	89	98.8 (inactive)	87 (inactive)
CCCN1CCCC2Cc3[nH]ncc3CC21 (racemic)	99.6	96.7	100 (inactive)	106 (inactive)
COc1cc2c(c(OC)c1OC)-c1ccc(SC)c(=O)cc1C(NC(C)=O)CC2 (stereo unspecified) [Thiocolchicine]	59.6	10.7	187 (active)	155 (active)
CC12CCC3C(CCC4=C(O)C(=O)CCC43C)C1CCC2=O (stereo unspecified) [4-Androsten-4-ol-3,17-dione]	102	96.7	93.4 (inactive)	89.7 (inactive)
CC(=O)NC1CN2CCC(O)C2C(O)C1O (stereo unspecified) [6-Acetamido-6-deoxy-castanospermine]	103	103	97.2 (inactive)	87.4 (inactive)
CC1=CC(=O)C2=C(C)CC(O)C3C(C)C(=O)OC3C12 (stereo unspecified) [Austricin]	101	97.7	96.7 (inactive)	98.1 (inactive)
O=C(O)C1C2CCC(O2)C1C(=O)O (stereo unspecified) [Endothall]	97.6	97.8	108 (inactive)	129 (inactive)
CC1C=CC=CCCC=CC=CC=CC=CC(OC2OC(C)C(O)C(N)C2O)CC2OC(O)(CC(O)C(O)CCC(O)CC(O)CC(O)CC(=O)OC(C)C(C)C1O)CC(O)C2C(=O)O (stereo unspecified) [Nystatin]	101	105	103 (inactive)	104 (inactive)
CC(=O)OC1C(c2ccc(=O)oc2)C2(C)CCC3C(CCC4CC(O)CCC43C)C23OC13 (stereo unspecified) [Cinobufagin]	53.5	42.2	115 (inactive)	99.5 (inactive)
CC(=O)c1c(O)c(C)c(O)c(Cc2c(O)c3c(c(C(=O)C=Cc4ccccc4)c2O)OC(C)(C)C=C3)c1O [Rottlerin]	82.5 ± 13	77.9 ± 6.9	109 (inactive)	104 (inactive)
NC(N)=Nc1ccc2[nH]c3c(c2c1)CC1(O)C2Cc4ccc(O)c5c4C1(CCN2CC1CC1)C3O5.O=C(O)C(F)(F)F.O=C(O)C(F)(F)F (stereo unspecified) [Guanidinyl-naltrindole di-trifluoroacetate]	93.6	83.5	104 (inactive)	115 (inactive)
O=C1Nc2ccc3ncsc3c2C1=Cc1cnc[nH]1 [PKR Inhibitor]	61.1	17	112 (inactive)	136 (inactive)
C=CCN1CCC23c4c5ccc(O)c4OC2C(=O)CCC3(O)C1C5.Cl (stereo unspecified) [Naloxone hydrochloride]	104	98.9	97.1 (inactive)	90.6 (inactive)
NC(=O)c1cc(N2CC2)c([N+](=O)[O-])cc1[N+](=O)[O-]	96.1	94	89.4 (inactive)	91.7 (inactive)
CCCCCCCCCCCCCCC(Br)C(=O)O (stereo unspecified) [2-bromohexadecanoic acid]	109	107	91.6 (inactive)	94.5 (inactive)
CCCC[N+]1(C)C2CC(OC(=O)C(CO)c3ccccc3)CC1C1OC12.[Br-] (single isomer, unassigned; (-)) [(-)-Scopolamine,n-Butyl-, bromide]	101	106	96 (inactive)	109 (inactive)
C=C1C(C)C2C(Cc3ccccc3)NC(=O)C23C(OC(C)=O)C=CC(C)(O)C(=O)C(C)CC=CC3C1O (stereo unspecified) [Cytochalasin D]	69.1	45.1	212 (active)	204 (active)
C1CCC(NC2CCCCC2)CC1	96.5	102	93.9 (inactive)	100 (inactive)
